Here are results for 19 compounds from PubChem BioAssay (NCATS).

Assay [1] deals with Alpha-galactosidase (Coffea arabica) (UniProt Q42656). In words: Counterscreen for Glucocerebrosidase Inhibitors: qHTS Assay for Coffee Bean alpha-Galactosidase at pH 4.5 (AID 957). Also: series mostly up to about 77 µM. Put shortly:
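Coffee bean alpha-galactosidase 2 nM, substrate 4-MU-alpha-Gal 80 uM, pH 4.5 citrate/Tween-20, 20 min RT. Cpd titration 0.7 nM–77 uM. Stop pH 10, fluorescence 365/440 nm; Hill-equation AC50.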

Assay [2] in a line: MultiTox-Fluor Cytotoxicity Assay - LYMP1-002 - Dead Cells (AID 960). Also: nearly all actives have a fitted effect of over 60% in size. Also: potency is read from the fitted curve at half-maximal effect. Summed up:
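LYMP1-002 cells 2500/well; 5 hr 37 C pre-incubation; compound 16 hr 37 C; MultiTox-Fluor reagent 60 min RT; dead-cell fluor Ex/Em 485/520. Norm. to DMSO (0%) vs 15 uM tetraoctylammonium bromide (100%); Hill AC50.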

A short description of assay [3]: MultiTox-Fluor Cytotoxicity Assay - LYMP1-003 - Dead Cells (AID 961). Also: nearly all actives have a fitted effect of over 70% in size. Put shortly: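 Dead-cell protease release, detected as bis-AAF-R110 fluorescence at 485/520 nm, was measured in LYMP1-003 cells after 16 h compound treatment at 37 C. AC50 values came from Hill-modeled qHTS curves normalized to DMSO (0%) and 15 uM tetraoctylammonium bromide (100%).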
A short description of assay [4]: MultiTox-Fluor Cytotoxicity Assay - LYMP1-003 - Live Cells (AID 962).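 Also: cytotoxic hits lower the live-cell protease signal.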 Summed up:
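qHTS, 1536-well; 2500 cells/well LYMP1-003; 5 hr 37 C settle; cpd 16 hr 37 C; MultiTox-Fluor reagent 60 min RT; live-cell protease fluor. 405/510; Hill-fit AC50; tetraoctylammonium bromide pos. ctrl.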

The nature of assay [5]: Cell Viability - LYMP1-003 - Assay at 24 hr (AID 963). Put shortly:
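Cells seeded at 2500/well, 5 hr at 37 C; compounds added; 24 hr at 37 C; CellTiter-Glo added, 30 min room temperature; luminescence read. Decrease in ATP taken as cytotoxicity, AC50 from Hill modelling.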

Assay [6] in a line: Cell Viability - LYMP1-003 - Assay at 40 hr (AID 964). Also: series mostly up to about 92 µM; nearly all actives have a fitted effect of over 60% in size. Put shortly: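 Cells were seeded at 2500 per well and incubated 5 hr at 37 C. Compounds were added across a concentration series and left 40 hr at 37 C. CellTiter-Glo was added for 30 min at room temperature before luminescence reading.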
The nature of assay [7]: Cell Viability - LYMP2-003 (AID 965).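 Also: cells exposed to compounds for 24 h before reading; nearly all actives have a fitted effect of over 50% in size.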 Summed up: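 CellTiter-Glo luminescence quantified ATP loss after 24 h compound treatment of LYMP2-003 lymphoblastoid cells at 37 C. Titration series were fitted with the standard Hill equation to give AC50.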
Assay [8] in a line: Cell Viability - LYMP2-009 (AID 968). Also: series mostly up to about 92 µM; nearly all actives have a fitted effect of over 55% in size.
Assay [9] is described as follows: Cell Viability - LYMP2-013 (AID 970). Also: series mostly up to about 92 µM; nearly all actives have a fitted effect of over 55% in size. Put shortly:
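qHTS; 2500 lymphoblastoid cells/well; 5 hr 37 C settle; cpd 24 hr 37 C; CellTiter-Glo, 30 min RT; luminescence. AC50 = Hill fit.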

A short description of assay [10]: Cell Viability - LYMP2-015 (AID 971). Also: nearly all actives have a fitted effect of over 55% in size. Put shortly: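 Luminescent ATP read-out (CellTiter-Glo) served as the viability measure after lymphoblastoid cells were exposed to compounds for 24 hours at 37 C. Concentration-response data were fitted with the Hill equation to give AC50.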
The nature of assay [11]: Cell Viability - LYMP2-017 (AID 972). Also: series mostly up to about 92 µM; nearly all actives have a fitted effect of over 55% in size. Put shortly:
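2500 cells/well, 5 h 37 C; cpd 24 h 37 C in complete medium; CellTiter-Glo, 30 min RT; luminescence (ATP). AC50 via Hill fit, qHTS.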

Assay [12] in a line: Cell Viability - LYMP2-019 (AID 973). Also: nearly all actives have a fitted effect of over 55% in size. Put shortly: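 Luminescent ATP read-out (CellTiter-Glo, 30 min room temperature) served as the viability measure after 24 hr treatment of lymphoblastoid cells at 37 C. Concentration-response data were fitted to the Hill equation for AC50.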
Assay [13] can be described thus: Cell Viability - LYMP2-021 (AID 974). Put shortly:
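Plate 2500 lymphoblastoid cells per well and incubate 5 hr at 37 C. Add compounds over a concentration range and incubate 24 hr at 37 C. Add CellTiter-Glo, wait 30 min at room temperature, read luminescence.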

Assay [14] in a line: Cell Viability - LYMP2-023 (AID 975). Put shortly: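 2500 cells/well, 5 hr 37 C; cpd 24 hr 37 C; CellTiter-Glo, 30 min RT; luminescence. qHTS conc-response, Hill fit -> AC50. Pos ctrl tetraoctylammonium bromide.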
Assay [15] is described as follows: Cell Viability - LYMP2-025 (AID 976). Also: series mostly up to about 92 µM. Summed up: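 Seed 2500 LYMP2-025 cells/well; 5 hr at 37 C; add compound; 24 hr at 37 C; add CellTiter-Glo; 30 min RT; read luminescence. AC50 from Hill-modelled concentration-response.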
Assay [16] can be described thus: Cell Viability - LYMP2-002 (AID 977).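 Also: series mostly up to about 92 µM; compound exposure lasted 24 h at 37 °C.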 Put shortly: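 Human lymphoblastoid LYMP2-002 cells, 2500 per well, exposed to compounds for 24 h at 37 C in complete medium; viability read as intracellular ATP by CellTiter-Glo luminescence, AC50 from Hill fits.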
Assay [17] is described as follows: Cell Viability - LYMP2-007 (AID 979).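 Also: cells exposed to compound for 24 h before reading; nearly all actives have a fitted effect of over 60% in size.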 Put shortly:
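Luminescent ATP signal (CellTiter-Glo) serves as the viability read-out after 24 hr compound treatment of lymphoblastoid cells in complete medium at 37 C. Concentration-response data were fitted to the Hill equation to give AC50 values.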

Assay [18] is described as follows: Cell Viability - LYMP2-008 (AID 980). Also: nearly all actives have a fitted effect of over 60% in size. Summed up:
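qHTS, human lymphoblastoid line, 2500 cells/well; 5 hr preincubation, 24 hr compound, 37 C. CellTiter-Glo ATP luminescence. AC50 via Hill equation. Tetraoctylammonium bromide positive control.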

Assay [19] in a line: Cell Viability - LYMP2-004 (AID 966). Also: nearly all actives have a fitted effect of over 65% in size. Put shortly:
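Cells seeded 2500/well, rested 5 hr at 37 C, dosed across a concentration series, incubated 24 hr at 37 C, then CellTiter-Glo added for 30 min at room temperature and luminescence read. Hill fitting gave AC50.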

Assay [20] in a line: Cell Viability - LYMP2-005 (AID 967). Also: series mostly up to about 92 µM. Put shortly:
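LYMP2-005 human lymphoblastoid cells (2500/well) were treated with compounds for 24 h at 37 C. Intracellular ATP was then measured by CellTiter-Glo luminescence after 30 min at room temperature. AC50 values came from Hill-equation fits of qHTS concentration-response data.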

Several values for one entry are separate records, joined by “and”; a condition that tells them apart may be missing. Identical values can stand only once. Results filed as inconclusive are left out. A structure can be active in one record and inactive in another. Activity calls are given as the source filed them. Calls follow the shape of the dose curve; as a rule, active = well fitted curve in the direction sought with a large enough effect; inconclusive = small, poorly fitted or top-dose-only effect, or another doubt; inactive = no such curve, though single readings can be large; an effect the other way counts as inactive or inconclusive.

Sequence of Alpha-galactosidase (Coffea arabica) (Q42656 whole entry, looked up): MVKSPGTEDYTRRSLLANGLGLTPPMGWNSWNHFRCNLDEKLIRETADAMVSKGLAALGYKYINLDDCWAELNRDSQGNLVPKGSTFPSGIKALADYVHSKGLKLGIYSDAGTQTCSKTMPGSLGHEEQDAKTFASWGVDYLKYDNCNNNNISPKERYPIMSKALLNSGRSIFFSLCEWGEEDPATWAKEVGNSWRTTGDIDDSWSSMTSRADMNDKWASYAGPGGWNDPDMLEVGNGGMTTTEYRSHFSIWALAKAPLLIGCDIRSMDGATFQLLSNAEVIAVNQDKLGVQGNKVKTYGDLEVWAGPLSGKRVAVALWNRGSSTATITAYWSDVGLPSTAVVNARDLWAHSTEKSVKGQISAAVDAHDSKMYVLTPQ

On to `CNC[C@H](O)c1cccc(O)c1`, for which the result in assay [1] was inactive.
With `Oc1ccc(Cl)cc1`, the Potency entry in [2] is “inactive”. Also, the compound was classed as inactive in assay [3], in assay [4], in [5], in assay [6], in assay [7] and in [8]. The call in [9], in assay [10], in assay [11], in assay [12], in assay [13] and in assay [14] was inactive. Moreover, the outcome in assay [15], in [16], in assay [17] and in [18] was inactive.
As to `C[C@]12CCC(=O)C=C1CC[C@@H]1[C@@H]2CC[C@@]2(C)[C@H]1CC[C@]2(C)O`, the compound was classed as inactive in assay [3], in assay [4], in [5], in [6], in assay [7] and in assay [19]. The call in assay [20], in assay [8], in assay [9], in [10], in assay [11] and in assay [12] was inactive. Also, the result in assay [13], in assay [14], in [15], in [16], in assay [17] and in assay [18] was inactive.
Consider `CCCCC/C=C\C/C=C\C/C=C\C/C=C\CCCC(=O)NCC(=O)O`, for which the call in assay [1] was inactive.
For the compound `CC(C)NC(C)C`, the Potency entry in assay [2] was “inactive”. In addition, the outcome in assay [3], in assay [4], in [5], in assay [6], in assay [7] and in assay [19] was inactive. Besides, the call in [20], in assay [8], in assay [9], in assay [10], in [11] and in assay [12] was inactive. Besides, the result in assay [13], in [14], in assay [15], in assay [16], in [17] and in assay [18] was inactive.
Turning to `COP(=S)(OC)Oc1ccc(SC)c(C)c1`, the Potency result in [2] is “inactive”. The compound was classed as inactive in [3], in assay [4], in assay [5], in [6], in assay [7] and in [19]. For the same compound, the call in assay [20], in assay [8], in assay [9], in [10], in [11] and in assay [12] was inactive. In addition, the call in [13], in [14], in [15], in [16], in [17] and in assay [18] was inactive.
Consider `CCCC(C)(COC(N)=O)COC(N)=O`, for which, in assay [2], the Potency result is “inactive”. For the same compound, the result in assay [3], in [4], in [5], in [6], in assay [7] and in assay [19] was inactive. For the same compound, the result in [20], in assay [8], in assay [9], in assay [10], in assay [11] and in assay [12] was inactive. Also, the compound was called inactive in assay [13], in assay [14], in [15], in assay [16], in assay [17] and in [18].
For `O=C(O)CCCc1ccc(N(CCCl)CCCl)cc1`, the outcome in [1], in assay [3], in assay [4], in assay [5], in assay [12] and in assay [14] was inactive. Besides, the outcome in assay [15] and in assay [16] was inactive. Moreover, in assay [2], the Potency result is “inactive”.
For `CN1CCN(CCC=C2c3ccccc3Sc3ccc(S(=O)(=O)N(C)C)cc32)CC1`, the compound was classed as inactive in assay [1].
Regarding `Clc1ccc(C(c2ccc(Cl)cc2)C(Cl)(Cl)Cl)cc1`, the Potency result in [2] was “inactive”. Besides, the outcome in assay [3], in [4], in assay [6], in [7], in [19] and in [20] was inactive. For the same compound, the outcome in assay [8], in assay [9], in assay [10], in assay [11], in [12] and in assay [13] was inactive. The result in assay [14], in assay [15], in assay [16], in [17] and in [18] was inactive.
Turning to `COC(=O)C(c1ccccc1)C1CCCCN1` (stereo unspecified), in [2], the Potency result is “inactive”. In addition, the compound was classed as inactive in [3], in assay [4], in assay [5], in assay [6], in assay [7] and in [19]. For the same compound, the call in [20], in [8], in assay [9], in assay [11], in assay [12] and in assay [13] was inactive. The compound was classed as inactive in assay [14], in [15], in [16], in [17] and in assay [18].
On to `C[C@]12CCC(=O)C=C1CC[C@@H]1[C@@H]2CC[C@]2(C)C(=O)CC[C@@H]12`, for which the call in assay [1], in [3], in [4], in assay [5], in [6] and in assay [7] was inactive. In addition, the compound was classed as inactive in [19], in assay [20], in assay [8], in [9], in [10] and in assay [11]. The call in [12], in assay [13], in [14], in assay [15], in assay [16] and in [17] was inactive. In addition, in assay [18], the compound was called inactive. The Potency entry in [2] is “inactive and 15.8 µM (active)”.
Take `CCn1nc(C(=O)O)c(=O)c2cc3c(cc21)OCO3`: the compound was classed as inactive in [1].
On to `Nc1ccccc1C(=O)O`, for which, in assay [2], the Potency entry was “inactive”. Also, the call in [3], in [4], in assay [5], in assay [6], in assay [7] and in assay [19] was inactive. In addition, the compound was classed as inactive in assay [8], in [9], in assay [10], in assay [11], in assay [12] and in [13]. In addition, the call in assay [14], in [15], in assay [16], in assay [17] and in assay [18] was inactive.
As for `O=c1[nH]c(=O)n([C@H]2C[C@H](O)[C@@H](CO)O2)cc1Br`, the outcome in assay [1] was inactive.
With `CN1C[C@H](C(=O)N[C@]2(C)O[C@@]3(O)[C@@H]4CCCN4C(=O)[C@H](Cc4ccccc4)N3C2=O)C=C2c3cccc4[nH]cc(c34)C[C@H]21`, the compound was called inactive in assay [3], in [4], in [5], in assay [6], in assay [7] and in assay [19]. The compound was classed as inactive in assay [8], in [9], in [11], in assay [13], in [14] and in [15]. Also, the compound was classed as inactive in assay [16], in [17] and in [18].
Consider `CC(C)c1cccc(C(C)C)c1O`, for which the outcome in assay [1], in assay [3], in assay [4], in [5], in assay [6] and in assay [7] was inactive. The compound was called inactive in [19], in [20], in [8], in [9], in assay [10] and in [11]. In addition, the compound was classed as inactive in assay [12], in assay [13], in [14], in assay [16], in [17] and in assay [18]. The Potency result in [2] is “inactive”.
Take `O=c1c(-c2ccc(O)cc2)coc2cc(O)cc(O)c12`: the outcome in assay [1] was inactive.
On the same count and under the same terms, with `CC(=O)OCC(=O)[C@@]1(O)CC[C@H]2[C@@H]3CCC4=CC(=O)CC[C@]4(C)[C@H]3C(=O)C[C@@]21C` the entry was “inactive”.
